# Assay results: ChEMBL document CHEMBL1961873, “Compounds: GSK PKIS; Assays: Nanosyn kinase panel” (2012)
# Assays:
# [1] = target: T1, Mitogen-activated protein kinase 12 (Homo sapiens) (UniProt P53778); conditions: at 1 µM;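 note: values are averaged p38gamma kinase inhibition readings, compounds tested at 1 µM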
# T1 sequence (whole entry): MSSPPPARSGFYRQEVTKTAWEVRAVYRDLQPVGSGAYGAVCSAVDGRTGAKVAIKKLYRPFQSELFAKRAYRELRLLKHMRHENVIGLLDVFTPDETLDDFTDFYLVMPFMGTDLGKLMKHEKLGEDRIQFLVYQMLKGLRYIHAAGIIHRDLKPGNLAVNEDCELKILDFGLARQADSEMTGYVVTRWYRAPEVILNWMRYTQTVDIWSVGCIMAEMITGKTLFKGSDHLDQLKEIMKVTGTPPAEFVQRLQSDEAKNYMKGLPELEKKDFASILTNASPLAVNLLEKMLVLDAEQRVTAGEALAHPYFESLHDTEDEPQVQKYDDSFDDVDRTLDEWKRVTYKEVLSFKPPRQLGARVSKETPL
# [2] = target: SRSF protein kinase 1 (Homo sapiens) (UniProt Q96SB4); conditions: at 0.1 µM
# [3] = target: SRSF protein kinase 1 (Homo sapiens) (UniProt Q96SB4); conditions: at 1 µM
# [4] = target: Phosphatidylinositol 4,5-bisphosphate 3-kinase catalytic subunit alpha isoform (Homo sapiens) (UniProt P42336); conditions: at 0.1 µM
# [5] = target: Phosphatidylinositol 4,5-bisphosphate 3-kinase catalytic subunit alpha isoform (Homo sapiens) (UniProt P42336); conditions: at 1 µM
# [6] = target: T2, Phosphatidylinositol 4,5-bisphosphate 3-kinase catalytic subunit delta isoform (Homo sapiens) (UniProt O00329); conditions: at 0.1 µM
# T2 sequence (whole entry): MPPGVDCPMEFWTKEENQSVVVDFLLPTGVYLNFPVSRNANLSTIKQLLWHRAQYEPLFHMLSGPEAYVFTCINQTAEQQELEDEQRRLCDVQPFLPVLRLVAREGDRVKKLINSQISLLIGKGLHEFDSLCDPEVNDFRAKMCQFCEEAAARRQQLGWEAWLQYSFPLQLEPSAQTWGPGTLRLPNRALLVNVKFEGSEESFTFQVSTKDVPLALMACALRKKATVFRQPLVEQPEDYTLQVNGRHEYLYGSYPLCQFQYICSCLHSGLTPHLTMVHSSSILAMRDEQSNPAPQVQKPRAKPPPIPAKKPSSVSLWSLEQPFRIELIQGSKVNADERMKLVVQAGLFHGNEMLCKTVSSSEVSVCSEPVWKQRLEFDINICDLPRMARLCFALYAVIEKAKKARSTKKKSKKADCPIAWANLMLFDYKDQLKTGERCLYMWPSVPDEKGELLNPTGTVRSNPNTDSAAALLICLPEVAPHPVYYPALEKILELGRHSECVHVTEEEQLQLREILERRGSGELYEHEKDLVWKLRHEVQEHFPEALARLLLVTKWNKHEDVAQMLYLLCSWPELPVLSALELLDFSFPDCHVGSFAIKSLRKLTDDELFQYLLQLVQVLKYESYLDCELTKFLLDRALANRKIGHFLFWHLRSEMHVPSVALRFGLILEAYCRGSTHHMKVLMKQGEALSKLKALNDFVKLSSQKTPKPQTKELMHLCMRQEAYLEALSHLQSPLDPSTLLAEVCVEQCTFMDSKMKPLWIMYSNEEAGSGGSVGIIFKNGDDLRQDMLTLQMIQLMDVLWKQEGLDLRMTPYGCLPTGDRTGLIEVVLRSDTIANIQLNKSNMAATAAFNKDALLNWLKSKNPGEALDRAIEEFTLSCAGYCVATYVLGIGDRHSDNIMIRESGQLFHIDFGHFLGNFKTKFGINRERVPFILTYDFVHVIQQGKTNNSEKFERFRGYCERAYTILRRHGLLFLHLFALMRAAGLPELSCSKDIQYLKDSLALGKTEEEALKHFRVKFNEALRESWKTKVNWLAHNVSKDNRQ
# [7] = target: T2, Phosphatidylinositol 4,5-bisphosphate 3-kinase catalytic subunit delta isoform (Homo sapiens); conditions: at 1 µM
# [8] = target: Phosphatidylinositol 4-kinase beta (Homo sapiens) (UniProt Q9UBF8); conditions: at 0.1 µM
# [9] = target: Phosphatidylinositol 4-kinase beta (Homo sapiens) (UniProt Q9UBF8); conditions: at 1 µM
# [10] = target: Sphingosine kinase 1 (Homo sapiens) (UniProt Q9NYA1); conditions: at 0.1 µM;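 note: mean percent inhibition of SPHK1 activity, measured within the GSK PKIS screening panel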
# Sphingosine kinase 1 (Homo sapiens), sequence (Q9NYA1 whole entry): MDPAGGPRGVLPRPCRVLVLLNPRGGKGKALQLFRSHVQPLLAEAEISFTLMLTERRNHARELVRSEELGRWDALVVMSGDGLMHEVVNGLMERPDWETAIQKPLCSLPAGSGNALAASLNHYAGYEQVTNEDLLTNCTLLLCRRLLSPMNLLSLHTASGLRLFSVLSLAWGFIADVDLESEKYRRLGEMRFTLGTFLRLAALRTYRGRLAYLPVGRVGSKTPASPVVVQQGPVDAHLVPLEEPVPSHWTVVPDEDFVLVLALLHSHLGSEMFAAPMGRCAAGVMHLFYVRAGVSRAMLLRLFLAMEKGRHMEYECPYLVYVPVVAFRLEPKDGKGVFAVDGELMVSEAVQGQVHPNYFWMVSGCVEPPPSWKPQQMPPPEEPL
# Phosphatidylinositol 4,5-bisphosphate 3-kinase catalytic subunit alpha isoform (Homo sapiens), sequence (P42336 whole entry, canonical isoform): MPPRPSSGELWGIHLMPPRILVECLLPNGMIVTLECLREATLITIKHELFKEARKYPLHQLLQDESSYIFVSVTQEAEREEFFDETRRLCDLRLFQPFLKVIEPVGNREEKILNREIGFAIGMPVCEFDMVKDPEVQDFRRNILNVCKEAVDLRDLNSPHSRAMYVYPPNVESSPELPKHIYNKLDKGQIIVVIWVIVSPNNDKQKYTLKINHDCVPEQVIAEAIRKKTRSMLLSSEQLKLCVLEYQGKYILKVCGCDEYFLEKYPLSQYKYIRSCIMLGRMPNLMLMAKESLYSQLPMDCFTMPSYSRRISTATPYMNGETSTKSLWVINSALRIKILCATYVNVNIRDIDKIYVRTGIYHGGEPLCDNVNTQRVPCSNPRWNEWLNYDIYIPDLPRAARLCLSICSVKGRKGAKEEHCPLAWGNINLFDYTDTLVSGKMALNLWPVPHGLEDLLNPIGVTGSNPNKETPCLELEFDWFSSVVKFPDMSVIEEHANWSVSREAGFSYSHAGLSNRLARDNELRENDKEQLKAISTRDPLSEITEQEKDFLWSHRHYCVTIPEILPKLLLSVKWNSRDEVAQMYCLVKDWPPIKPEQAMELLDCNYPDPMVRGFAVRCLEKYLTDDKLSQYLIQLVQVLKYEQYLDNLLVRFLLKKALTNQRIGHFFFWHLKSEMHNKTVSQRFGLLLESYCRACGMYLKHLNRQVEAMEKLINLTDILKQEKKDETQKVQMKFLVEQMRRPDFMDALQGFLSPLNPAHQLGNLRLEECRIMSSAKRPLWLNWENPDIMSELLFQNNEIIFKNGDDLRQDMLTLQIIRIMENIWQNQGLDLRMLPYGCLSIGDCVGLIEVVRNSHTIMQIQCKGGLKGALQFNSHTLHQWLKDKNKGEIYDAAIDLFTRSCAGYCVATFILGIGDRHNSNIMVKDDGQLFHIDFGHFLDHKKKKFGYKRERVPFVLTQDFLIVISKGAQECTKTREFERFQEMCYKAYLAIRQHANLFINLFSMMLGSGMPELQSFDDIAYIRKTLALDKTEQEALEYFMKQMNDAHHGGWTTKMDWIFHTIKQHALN
# Phosphatidylinositol 4-kinase beta (Homo sapiens), sequence (Q9UBF8 2-816 limits assumed): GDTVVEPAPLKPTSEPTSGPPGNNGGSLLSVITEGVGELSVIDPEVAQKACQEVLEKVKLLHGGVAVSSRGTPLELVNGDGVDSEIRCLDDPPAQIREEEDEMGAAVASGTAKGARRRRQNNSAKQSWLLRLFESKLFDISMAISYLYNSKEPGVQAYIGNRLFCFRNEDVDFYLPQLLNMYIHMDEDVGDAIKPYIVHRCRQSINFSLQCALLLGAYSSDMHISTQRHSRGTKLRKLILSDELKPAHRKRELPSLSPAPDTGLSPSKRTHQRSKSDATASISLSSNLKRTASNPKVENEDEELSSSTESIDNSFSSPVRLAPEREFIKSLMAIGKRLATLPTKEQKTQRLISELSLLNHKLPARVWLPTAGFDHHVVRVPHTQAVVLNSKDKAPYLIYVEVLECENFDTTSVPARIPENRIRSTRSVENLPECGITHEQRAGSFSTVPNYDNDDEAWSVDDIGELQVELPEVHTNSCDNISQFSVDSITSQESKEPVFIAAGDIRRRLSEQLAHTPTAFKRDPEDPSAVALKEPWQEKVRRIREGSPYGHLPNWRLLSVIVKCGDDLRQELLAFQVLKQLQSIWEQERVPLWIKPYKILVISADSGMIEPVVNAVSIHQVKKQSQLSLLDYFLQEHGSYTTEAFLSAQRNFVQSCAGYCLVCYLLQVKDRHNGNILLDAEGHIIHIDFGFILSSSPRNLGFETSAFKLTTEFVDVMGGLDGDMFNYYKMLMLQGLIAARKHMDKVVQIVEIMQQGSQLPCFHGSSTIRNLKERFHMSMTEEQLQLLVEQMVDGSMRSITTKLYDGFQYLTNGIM
# SRSF protein kinase 1 (Homo sapiens), sequence (Q96SB4 whole entry, canonical isoform): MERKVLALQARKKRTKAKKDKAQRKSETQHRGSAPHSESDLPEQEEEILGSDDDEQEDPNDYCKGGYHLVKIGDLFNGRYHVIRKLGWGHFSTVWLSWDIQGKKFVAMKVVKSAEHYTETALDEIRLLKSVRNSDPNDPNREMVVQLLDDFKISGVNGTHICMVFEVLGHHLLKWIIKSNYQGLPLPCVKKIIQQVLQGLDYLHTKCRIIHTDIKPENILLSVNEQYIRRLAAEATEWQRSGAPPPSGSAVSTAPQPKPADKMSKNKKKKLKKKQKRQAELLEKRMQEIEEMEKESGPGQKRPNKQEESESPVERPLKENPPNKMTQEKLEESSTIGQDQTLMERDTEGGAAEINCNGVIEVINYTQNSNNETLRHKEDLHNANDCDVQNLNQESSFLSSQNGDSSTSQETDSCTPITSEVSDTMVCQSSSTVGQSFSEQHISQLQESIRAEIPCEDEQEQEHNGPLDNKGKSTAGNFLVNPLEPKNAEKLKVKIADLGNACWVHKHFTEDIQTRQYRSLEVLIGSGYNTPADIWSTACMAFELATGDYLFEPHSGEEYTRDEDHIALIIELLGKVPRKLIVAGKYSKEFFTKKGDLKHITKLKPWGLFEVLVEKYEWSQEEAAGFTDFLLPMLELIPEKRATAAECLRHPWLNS
Compound,inhibition [1] [%],inhibition [2] [%],inhibition [3] [%],inhibition [4] [%],inhibition [5] [%],inhibition [6] [%],inhibition [7] [%],inhibition [8] [%],inhibition [9] [%],inhibition [10] [%]
Cc1ccc(O)cc1Nc1ccnc2ccc(S(C)(=O)=O)cc12,3.79,-0.84,2.51,9.67,39.6,10.9,50.7,-3.87,1.39,1.12
CN(C)C(=O)O[C@@H]1CN[C@@H](C#Cc2cc3ncnc(Nc4ccc(OCc5cccc(F)c5)c(Cl)c4)c3s2)C1,1.28,-1.65,-5.46,0.17,29,3.66,20.8,-2.99,-0.33,0.88
COc1cccc(-n2ncc3c(N/N=C/c4ccc(S(C)(=O)=O)cc4)ncnc32)c1,2.32,-0.76,0.02,1.3,1.54,1,2.43,-0.72,-2.28,-1.72
COc1ccc(-c2nn3ncccc3c2-c2ccnc(Nc3cccc(C(F)(F)F)c3)n2)cc1,2.35,-2.17,-1.48,2.28,2.8,-0.05,2.34,4.99,-1.04,0.03
CN(C)c1cc2c(Nc3ccc4c(cnn4Cc4ccccc4)c3)ncnc2cn1,1.89,-2.31,-3.59,1.32,1.28,0.82,3.28,-1.83,7.07,0.08
FC(F)(F)c1ccc(-c2nn3ncccc3c2-c2ccnc(Nc3ccc4c(c3)OCCO4)n2)cc1,2.26,8.18,13,0.21,-2.14,1.63,0.41,1.96,-3.87,0.8
NS(=O)(=O)c1cccc(Nc2cc(-c3ccc(F)cc3)n[nH]2)c1,1.49,-1.05,3.13,1.31,3.66,-0.13,0.5,2.18,0.88,0.58
Cc1cc(O)cc(C)c1/C=C/c1cncc(C(=O)N(C)C)c1,2.68,-0.98,-1.41,1.77,0.49,1.59,1.73,-2.1,0.47,-0.11
CCn1c(-c2nonc2N)nc2ccc(F)cc21,3.36,-1.22,2.61,4.99,4.15,3.09,2.96,-0.18,6.29,0.88
N#Cc1c(NC(=O)c2ccccc2F)sc2c1CCCC2,-0.74,-1.54,-0.64,-2.15,-1.29,1.85,2.06,0.79,2.03,0.86
N#Cc1cccc(Nc2nccc(-c3cnn4ncccc34)n2)c1,26.4,0.8,23,6.65,23.3,3.45,21.2,-5.91,14.8,-0.07
Oc1cccc(-c2nc(-c3ccccc3)[nH]c2-c2ccncc2)c1,1.56,-1.52,0.98,2.99,2.95,2.01,1.67,-5.44,-3.49,1.87
CCOc1nccc2c1nc(-c1nonc1N)n2CC,3.14,0.65,6.12,2.9,1.35,0.56,0.99,7.22,0.43,0.81
Cc1ccc2c(c1)/C(=N/Nc1ccc(S(N)(=O)=O)cc1)C(=O)N2,-0.05,-2.83,-5.98,-1.13,8.11,1.23,2.01,6.34,1.81,-1.11
O=C1Nc2ccccc2/C1=C/Nc1ccc2[nH]c(=O)[nH]c2c1,3.5,-1.11,-0.39,4.42,4.19,1.87,2.83,-0.1,2.4,11.5
CN1CCN(C(=O)c2ccc(NC(=O)Nc3ccc(N(C)c4ccnc(Nc5ccc(CS(C)(=O)=O)cc5)n4)cc3)cc2)CC1,2.72,-1.98,-1.99,3.38,2.56,1.78,4.04,0.19,1.27,0
